From PubChem BioAssay
This is a sample that favours compounds with a hit; in the whole collection about 4.7% have one here.
TWEAK Fn14 block: TWEAK-Fn14 signaling inhibition | TWEAK-stimulated Fn14 reporter cells, luciferase luminescence, 8 h | hit rate 2% among 360,000 | inhibition, % at 10 µM; in the data active = inhibition above about 50%
TROY NFkB inh: inhibitors of TROY-dependent NF-kB signaling. Q293 LMP1-TROYcd NF-kB luciferase reporter, 4 h. inhibition, % at 10 µM. hit rate 0.98% among 360,000. AID 1347056;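 active = compounds whose plate-normalised and pattern-corrected inhibition of the luciferase reporter signal at the single screening dose is 50% or more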
HSF-1 act: increases HSF-1 driven luciferase reporter signal. activation, % at 9 µM. hit rate 1.7% among 300,000. NIH3T3-HGL HSF-1 luciferase reporter, MG132, 8 h; 100% = twice DMSO control signal;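 active = mean replicate activation of at least 50% with a set share of replicates each reaching 50%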
LMP1 NFkB inh: Epstein-Barr LMP1 NF-kappaB reporter inhibition. LMP1-induced NF-kappaB luciferase reporter cells, luminescence. inhibition, % at 12.5 µM. hit rate 0.69% among 350,000. AID 504558; in the data active = inhibition above about 41%
HSF1 inhib: HSF1 inhibition. hit rate 0.77% among 300,000. activity change, negative = inhibition, % at 7.5 µM (by protocol). NIH3T3-HGL HSE-luciferase, MG132-induced, luminescence 8 h; active compounds read low;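 active = more than half of replicate wells show activity change below -50%, luminescence cut by over half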;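 also: luciferase reports HSF-1 transcriptional activity via heat shock element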
HSP90 inh: HSP90 refolding inhibition in rabbit reticulocyte lysate; luciferase refolding luminescence, 3 h; inhibition, % at 5.6 µM; hit rate 0.91% among 290,000; AID 1789;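 active = inhibition above the screen-wide mean plus 3 SD, computed separately per campaign, cut at about 16% in these data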;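 also: inhibitors lower the luminescence because luciferase stays unfolded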
Of the large screens only hits and unclear results are named; the others gave an inactive call.

COc1ccc2nc(Nc3nc(CSc4nc5ccccc5[nH]4)cc(=O)[nH]3)nc(C)c2c1	TWEAK Fn14 block 91, TROY NFkB inh 58
Cc1cccc(Nc2nc(NCc3ccco3)nc(N)c2[N+](=O)[O-])c1	none
O=C(NCc1ccc(Cl)c(Cl)c1)c1cc(C2CCCCN2C(=O)c2ccccn2)on1 (stereo not given)	none (no result: HSF-1 act, LMP1 NFkB inh, HSF1 inhib, HSP90 inh)
O=C(c1ccccc1)n1c(=S)nc2ccccn21	TWEAK Fn14 block 82, TROY NFkB inh 60 (no result: HSP90 inh)
Cc1ccc(C(=O)NC(=S)Nc2ccc(-c3ccc(CO)o3)cc2)cc1	none
CCOc1ccc2nc(N(Cc3ccccc3)C(=O)CCNC(C)=O)sc2c1	HSF-1 act 56.7
CCCC(C)NC(=O)C1c2ccccc2Oc2ccccc21 (stereo not given)	HSF1 inhib -61
COC(=O)Nc1ccc(SCC(=O)c2ccccc2)cc1	none
O=C(Nc1ccccc1)c1cc2ccccc2c(=O)s1	TWEAK Fn14 block 58
CC(C)(C)c1ccc(NC(=O)Nc2ccc(F)cc2)cc1	HSF-1 act 57
O=C(Nc1ccc2ccccc2n1)c1ccc(Cl)cc1	HSF-1 act 60
COC(=O)CN1C(c2cccc(Cl)c2)=Nc2ccc(Cl)cc2C1c1ccccc1 (stereo not given)	HSF-1 act 64
Cc1ccccc1OCC(=O)NNC(=O)C1CCN(c2ncnc3sc(C)c(C)c23)CC1	TROY NFkB inh 53 (no result: HSP90 inh)
O=C(N/C(=C/c1ccc(Br)cc1)C(=O)N1CCOCC1)c1ccc(Br)o1	LMP1 NFkB inh 61
Cc1ccc(-n2ncc3c(NCc4ccc5c(c4)OCO5)ncnc32)c(C)c1	HSF1 inhib -55
COc1ccc(C(C#N)CC(=O)c2ccc(OCc3ccccc3)c(OC)c2)cc1OC (stereo not given)	none (no result: HSF-1 act, HSF1 inhib, HSP90 inh)
CC1(C(=O)NS(=O)(=O)Cc2cccc(Cl)c2)CCN1C(=O)CCc1cccs1 (stereo not given)	none (no result: HSF-1 act, LMP1 NFkB inh, HSF1 inhib, HSP90 inh)
CCCN1CN(CCc2ccccc2)CNC1=S	TWEAK Fn14 block 104
COC(=O)C1=NN(C(=O)c2ccccc2)C(O)(c2ccc([N+](=O)[O-])cc2)C1 (stereo not given)	HSF-1 act 273
CC(C)(C)C(=O)/C(=C/c1ccncc1)n1cncn1	TWEAK Fn14 block 83.0, TROY NFkB inh 51.0
COc1ccc(N(CC(=O)N/N=C/c2cc3ccc(OC)cc3nc2Cl)S(=O)(=O)c2ccccc2)cc1	HSF-1 act 59 (no result: TWEAK Fn14 block, TROY NFkB inh, LMP1 NFkB inh)
Cc1nc2cc(NC(=O)CCS(=O)(=O)c3ccccc3)ccc2s1	HSF-1 act 52.2
CC(=O)/C(=N/Nc1ccc(Br)cc1)N1CCCc2ccccc21	HSF-1 act 57
Cc1ccc(C)c(NC(=S)N2CCC(C(=O)c3ccc(F)cc3)CC2)c1	none (no result: HSF-1 act, HSF1 inhib, HSP90 inh)
COc1ccc2c(c1)CCc1cc(C(=O)N3CCN(c4ccc(N5CCOCC5)nn4)CC3)sc1-2	TROY NFkB inh 56.1
C/C(=N\NC(=O)c1cc(C)nc2ccccc12)c1ccccn1	none (no result: HSF-1 act, HSF1 inhib, HSP90 inh)
CC(C)(C)c1cc[n+](C2=C([O-])c3ccccc3C(=O)/C2=N\S(=O)(=O)c2cccs2)cc1	TWEAK Fn14 block 84, TROY NFkB inh 70 (no result: LMP1 NFkB inh)
CCCCNC(=O)c1onc(CSc2cccc(Cl)c2)c1C(=O)O	HSF1 inhib -68.5
O=C(Nc1ccc(F)cc1)Nc1cc(OCC(F)(F)F)cc(OCC(F)(F)F)c1	TWEAK Fn14 block 54, TROY NFkB inh 53
CCOc1cc(/C=C2\N=C(SC(C)C(N)=O)N(c3ccc(OC(F)F)cc3)C2=O)ccc1O (stereo not given)	none
Nc1ccc2c(c1)C(=O)CCC2	TWEAK Fn14 block 55, TROY NFkB inh 74 (no result: HSF-1 act, HSF1 inhib, HSP90 inh)
Cc1ccccc1C(=O)N1CCC[C@H]1C(=O)N1CCC[C@H]1C(=O)NCc1ccccn1	none (no result: HSF-1 act, LMP1 NFkB inh, HSF1 inhib, HSP90 inh)
Cc1cc(C)c(C(CC(=O)c2cccs2)C(C#N)C#N)c(C)c1 (stereo not given)	TWEAK Fn14 block 66.4, HSF-1 act 122.5
Cc1cccc(C(=O)O/N=C(\N)Cc2ccc([N+](=O)[O-])cc2)c1	none
COc1ccccc1NC(=O)N(Cc1cccs1)Cc1cc2cc3c(cc2[nH]c1=O)OCO3	TWEAK Fn14 block 67
O=C(O)CSc1cccc[n+]1[O-]	none
c1ccc2c3c([nH]c2c1)CCNC3	HSF-1 act 162
OC[C@@H]1CN(Cc2ccc3c(c2)OCO3)C[C@H](n2cnc3c(NC4CCCC4)ncnc32)O1	none (no result: HSF-1 act, LMP1 NFkB inh, HSF1 inhib, HSP90 inh)
COc1cccc(C(=O)N2CCN(c3ccc(N4CCOCC4)nn3)CC2)c1	none (no result: HSP90 inh)
COc1ccc(OC)c(C2C(C(=O)Nc3nc4ccccc4s3)=C(C)NC3=C2C(=O)CCC3)c1 (stereo not given)	HSF-1 act 75
CCCCC1CC2=C(C(=O)OC(C)(C)O2)C(c2ccc(F)cc2)O1 (stereo not given)	none (no result: HSF-1 act, LMP1 NFkB inh, HSF1 inhib, HSP90 inh)
CC1(C(=O)Nc2ccc(Cl)c(Cl)c2)CCN1C(=O)CCC1CCCC1 (stereo not given)	none (no result: HSF-1 act, LMP1 NFkB inh, HSF1 inhib, HSP90 inh)
Cc1oc(-c2cc3c(cc2Cl)OCO3)nc1CN1CCCC1c1ccc(F)cc1 (stereo not given)	HSF1 inhib -52
CC(C)(C)C(=O)Nc1nnc(SCC(=O)Nc2ccc3c(c2)OCO3)s1	LMP1 NFkB inh 46
COc1ccc(-n2nc3cc(C)c(NC(C)=O)cc3n2)cc1	TWEAK Fn14 block 75, TROY NFkB inh 57
O=C1SCC(c2ccccc2)=NN1Cc1ccccc1	HSF1 inhib -59
Cc1cccc(NC(=O)CCc2c(C)nn(-c3ccc(N4CCCCC4)nn3)c2C)c1	HSF-1 act 63.7
CCOC(=O)c1c(C)[nH]c(C)c1S(=O)(=O)N1CCCCC1	HSF-1 act 56.8
CN1OC[C@@H]2CN(C(=O)c3cccc4ccccc34)[C@H](c3ccccc3Br)C[C@@H]21	none (no result: HSF-1 act, LMP1 NFkB inh, HSF1 inhib, HSP90 inh)
COc1ccc(Nc2nc(N)nc(CSc3nc(C)cc(C)n3)n2)cc1	HSF1 inhib -89
Cc1nnc(NC(=O)CCN2C(=O)C3CC=CCC3C2=O)s1 (stereo not given)	none (no result: HSF-1 act, HSF1 inhib, HSP90 inh)
CC1(Cc2cccc(C#N)c2)C(=O)Nc2c(Cl)cccc21 (stereo not given)	none (no result: HSF-1 act, LMP1 NFkB inh, HSF1 inhib, HSP90 inh)
O=C(OCCN1CCN(c2ncc(C(F)(F)F)cc2Cl)CC1)c1ccc(Cl)cc1	HSF1 inhib -80
CS(=O)(=O)Oc1ccc(Br)c2cccnc12	none
CNc1ncnc2c1ncn2[C@H]1CN(Cc2cccnc2)C[C@@H](CO)O1	none (no result: HSF-1 act, LMP1 NFkB inh, HSF1 inhib, HSP90 inh)
O=C(Nc1ccccc1Cl)c1cc(C2CCCN(C(=O)c3cccs3)C2)on1 (stereo not given)	none (no result: HSF-1 act, LMP1 NFkB inh, HSF1 inhib, HSP90 inh)
CCn1nnc(NC(=O)c2sc3ccccc3c2Cl)n1	HSF-1 act 74
Cc1c(C(=O)N(C)C)sc2nc(-c3ccccn3)[nH]c(=O)c12	none
COc1cccc(NC(=O)CCc2nc(-c3ccccc3F)no2)c1	none
Cc1ccc(OCCCC(=O)Nc2nccs2)cc1	none
c1ccc(OCc2nc3ccccc3[nH]2)cc1	none
Cc1ccc([C@H]2C[C@H](O)[C@@H](n3cc(COC(=O)c4ccccc4)nn3)CN2Cc2cccs2)cc1	none (no result: HSF-1 act, HSF1 inhib, HSP90 inh)
Cc1c(C(=O)Nc2nonc2-c2ccc(F)cc2)oc2ccc(F)cc12	TWEAK Fn14 block 79
COc1ccc(NC(=O)c2cc(S(=O)(=O)N3CCCC3)oc2C)cc1	none
CCOc1ccc(C(=O)N(Cc2ccc(OC)cc2)Cc2cc3cc(OC)ccc3[nH]c2=O)cc1	HSF-1 act 65
CC1(C)C2CCC(C2)C1(C)NC(=O)CN1CCCC1 (stereo not given)	none
O=C1OC(/C=C/c2ccccc2)=NC/1=C\c1cccnc1	none
